In all, about 360,000 compounds went through this assay and about 7,500 (2.1%) were called active. Not shown: some 8% with an inconclusive outcome. The full list was thinned out, with actives kept by preference. A number with no mark means an inactive call. The call rests on the fitted dose curve; in most records, active means well fitted cell-killing curve with a large enough effect; inconclusive means small, poorly fitted or top-dose-only effect, or effect the other way, or another doubt; inactive means no such curve, though single readings can be large or run the other way.
Potency means the concentration at half of the fitted maximal effect.

The assay can be described thus: qHTS for induction of synthetic lethality in tumor cells producing 2HG: qHTS for the HT-1080-IDH1KD cell line.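 On activity, negative = toxicity: 0% = DMSO wells and -100% = cell-free medium wells.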 The settings on record: HT-1080 IDH1 knockdown viability, ATP luminescence, 48 h; series mostly up to 46.1 µM; activity, negative = toxicity: at the top concentration. The essentials: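 CellTiter-Glo luminescence after 48 h compound exposure at 37 degrees C of IDH1-knockdown HT-1080 cells in 5% FBS RPMI. %Activity scaled between DMSO wells and cell-free media wells, with curves fitted and assigned curve classes.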
Take `CC(=O)Nc1ccc2nc(NC(=O)CS(=O)(=O)c3ccc(F)cc3)sc2c1`: the “activity, negative = toxicity” value was -0.314%.
As for `Cc1nn(-c2ccccc2)c(Cl)c1/C=N/NC(=O)c1nn(C)cc1[N+](=O)[O-]`, the “activity, negative = toxicity” value was -29.8%.
`Nc1[nH]c(C(=O)c2ccccc2)c(-c2ccncc2)c1C(=O)NCc1cccc2ccccc12`: the “activity, negative = toxicity” value is 4.84%.
The same measure, in the same setting: the same measure for `COc1cc(F)ccc1-c1cc(C(=O)NCC2CCCCC2)[nH]n1`: -0.877%; for `CN(C)C(CNC(=O)c1cc(Br)c(Br)s1)c1ccco1` (centres undefined): -0.0129%.
On the same count and under the same terms, the same measure for `CC(=O)N(Cc1cc(=O)[nH]c2ccccc12)c1ccc(C)cc1C`: -12.4%.
Take `COC(=O)C1C(=O)c2c([nH]c(C(=O)OCCSC)c2C)CC1C` (centres undefined): the “activity, negative = toxicity” value is 4.86%.
The same measure, in the same setting: the value for `CCOc1ccc(NC(=O)c2nc(SCC)ncc2Cl)cc1` was -1.23%.
As to `CC1(C(=O)NS(=O)(=O)c2ccccc2Cl)CCN1C(=O)c1cccc(F)c1` (centres undefined), the “activity, negative = toxicity” value is 8.85%.
On the same count and under the same terms, the value for `N#Cc1cccc(NC(=O)c2cc(C3CCCCN3C(=O)CCc3ccccc3)on2)c1` (centres undefined) was -6.65%.
Same read-out and setting: the same measure for `Cc1ccnc(SC2CC(=O)N(c3ccccc3)C2=O)n1` (centres undefined): -0.931%; for `COc1ccc(NC(=O)CN(C)C(=O)c2ccc(COc3ccccc3)o2)cc1`: 8.48%; for `CC(C)c1cc(CN2CCOCC2)cc(C(C)C)c1O`: 8.37%.
Still for that read-out and setting: the value for `O=C1NC[C@@H](CCCCN2CCN(CCc3ccc(O)cc3)C(=O)C2=O)N(CC2CCCCC2)C1=O` was 3.65%.
As to `COc1ccccc1-c1cc2nc(NCc3cccc(Cl)c3)ccn2n1`, the “activity, negative = toxicity” value is -18.2%.
Same read-out and setting: the value for `Cc1ccc(S(=O)(=O)N2CCC(=O)N([C@H](COCc3ccccc3)C(C)C)CC2)cc1` was -0.0342%; that for `CCCCCCn1c(=O)n2n(c1=O)C[C@]1(OC(=O)NCc3ccc(OC)c(OC)c3)CN(S(=O)(=O)c3ccc(C)cc3)C[C@]1(O)C2` was -14.7%.
Same read-out and setting: the same measure for `NC(=O)Cn1cc(/C=N\NS(=O)(=O)c2ccccc2)c2ccccc21`: -7.45%; for `Cc1ccc(OCC(=O)Nn2cnc3ccccc32)cc1`: -17.9%.
Take `COC(=O)c1ccc2nc(-c3cccc(Br)c3)c(Cc3ccccc3C(F)(F)F)n2c1`: the “activity, negative = toxicity” value was 7.64%.
Regarding `CCOc1cc(NC(=O)c2ccccc2C(=O)O)c(OCC)cc1NC(=O)c1ccccc1F`, the “activity, negative = toxicity” value is 0.297%.
For the compound `CC1=C(C(=O)N2CCOCC2)CC(CC(=O)NCCCN(C)C)C(=O)N1Cc1ccc(C(C)(C)C)cc1` (centres undefined), the “activity, negative = toxicity” value is 20.4%.
As to `COc1cc(OC)c2c(-c3cccc(-c4cccc(N)c4)c3)cc(=O)oc2c1`, the Potency is 5.17 µM (active).
Take `COCCNc1ncnc2c1ncn2[C@H]1CN(Cc2ccc(OC)cc2)C[C@@H](CO)O1`: the “activity, negative = toxicity” value was 11.1%.
Consider `CC1(C(=O)NCc2ccc(F)c(F)c2)Cc2c(-c3ccc4c(c3)OCO4)ccnc2O1` (centres undefined), for which the Potency is 4.61 µM (active).
For `CCOC(=O)C1(CCOc2ccccc2)CCN(Cc2cc(OC)c(O)cc2Cl)CC1`, the “activity, negative = toxicity” value is -15.4%.
On the same count and under the same terms, the value for `O=C(Nc1ccc(F)cc1)c1ccc(S(=O)(=O)NCc2cccnc2)cc1` was -20.1%; that for `CCOC(=O)N1CCN(C(=O)c2ccc(S(=O)(=O)Nc3cccc(C(F)(F)F)c3)cc2)CC1` was -0.977%; that for `COCCn1cnc2c1c(=O)n(Cc1ccc(Br)cc1)c(=O)n2Cc1ccccc1` was -1.2%.
`CCOC(=O)N1CCN(C(=O)c2ccccc2N(Cc2ccccc2)S(=O)(=O)c2ccc(OC)cc2)CC1`: the Potency was 3.26 µM (active).
For the compound `O=C(NC1CCCC1)C1c2ccccc2OCC(=O)N1CC(F)(F)F` (centres undefined), the “activity, negative = toxicity” value is 11.4%.
Take `O=C(/C(=C/c1cccc(Cl)c1)c1nc2ccccc2[nH]1)c1ccccc1`: the Potency was 3.26 µM (active).
Regarding `Cc1c(C(=O)N/N=C/c2ccccc2)[nH]c2c([N+](=O)[O-])cccc12`, the Potency is 0.517 µM (active).
For `C/C(=N\Nc1ccc(Cl)nn1)c1ccccc1O`, the Potency is 3.26 µM (active).
As to `Cc1ccc(F)c(S(=O)(=O)NC(=O)C2(C)CCN2C(=O)CCc2cccs2)c1` (centres undefined), the “activity, negative = toxicity” value is 14.3%.
Same read-out and setting: the value for `O=C(COC(=O)/C=C/c1ccc(Cl)cc1)NC1CCS(=O)(=O)C1` (centres undefined) was -4.55%; that for `O=C1CC[C@@H](C(=O)N2CSC[C@@H]2C(=O)Nc2ccc(C(F)(F)F)cc2)N1` was -2.41%.
Consider `O=C(OCC(=O)N1CCCCCC1)c1cccc(Cl)c1Cl`, for which the “activity, negative = toxicity” value is 16.8%.
Regarding `CN(C)CCCn1c(=O)n(Cc2ccccc2)c(=O)c2c3c(sc21)CCCCC3`, the Potency is 25.9 µM (active).
Take `CCC(c1nc2ccccc2[nH]1)n1c(=O)c(-c2cccs2)nc2ccccc21` (centres undefined): the “activity, negative = toxicity” value is -15.1%.
Same read-out and setting: the value for `Nc1nonc1-n1nnc(C(=O)N/N=C\c2ccncc2)c1CN1CCCCC1` was -3.01%.
For `Cc1oc2c(F)c(F)c(F)c(F)c2c1S(=O)(=O)Nc1cccc(C(F)(F)F)c1`, the Potency is 18.4 µM (active).
Turning to `CNN/C(N=Cc1ccc([N+](=O)[O-])s1)=N\S(=O)(=O)c1cc(C)c(Cl)cc1SCc1ccccc1`, the “activity, negative = toxicity” value was 0.716%.
The same measure, in the same setting: the value for `COc1ccc(C(=O)N[C@H](C(=O)NCc2ccccc2)C(C)C)cc1` was 1.96%; that for `COc1ccc(CCNC(=O)Cc2ccc(C)cc2)cc1OC` was -3.7%.
For `Cc1nc(-c2ccc(Cl)cc2)sc1C(=O)NN`, the Potency was 10.3 µM (active).
In the case of `COc1cccc(-c2ccc3c(c2)N(Cc2ccccc2OC)C(=O)C(C)S3)c1` (centres undefined), the “activity, negative = toxicity” value is -4.09%.
The same measure, in the same setting: the same measure for `CCOC(=O)C1CCN(CCC(=O)Nc2cccc(C)c2)CC1`: 5.37%.
The same measure, in the same setting: the value for `CCN(CC)C(=O)C1CCCN(Cc2cccc(Cl)c2)C1` (centres undefined) was 12.2%.

The record behind these values is PubChem BioAssay AID686971 (National Center for Advancing Translational Sciences (NCATS), 2013).
